# PubChem BioAssay AID588501 (NMMLSC, 2011)
# About 420 (0.12%) of roughly 360,000 compounds were called active. Only a selection was taken, and actives are over-represented in it overall. Unmarked numbers belong to inactive results. Cut-off read from the data, not from the text of the source: active = inhibition above about 30%; inconclusive = no clear call, values can overlap the other calls; inactive = below that.
# Molecular target: Lethal factor (Bacillus anthracis) (UniProt P15917)
# Test: Bacillus anthracis LF protease inhibitors, primary screen, biochemical, multiplex microsphere, MLPCN library (AID 588501); note: plate controls were buffer without enzyme for full effect and enzyme alone for no effect
# Details: multiplex microsphere protease cleavage assay, at 10 µM, stronger effect = higher value
# Lethal factor (Bacillus anthracis), sequence (P15917 whole entry, looked up): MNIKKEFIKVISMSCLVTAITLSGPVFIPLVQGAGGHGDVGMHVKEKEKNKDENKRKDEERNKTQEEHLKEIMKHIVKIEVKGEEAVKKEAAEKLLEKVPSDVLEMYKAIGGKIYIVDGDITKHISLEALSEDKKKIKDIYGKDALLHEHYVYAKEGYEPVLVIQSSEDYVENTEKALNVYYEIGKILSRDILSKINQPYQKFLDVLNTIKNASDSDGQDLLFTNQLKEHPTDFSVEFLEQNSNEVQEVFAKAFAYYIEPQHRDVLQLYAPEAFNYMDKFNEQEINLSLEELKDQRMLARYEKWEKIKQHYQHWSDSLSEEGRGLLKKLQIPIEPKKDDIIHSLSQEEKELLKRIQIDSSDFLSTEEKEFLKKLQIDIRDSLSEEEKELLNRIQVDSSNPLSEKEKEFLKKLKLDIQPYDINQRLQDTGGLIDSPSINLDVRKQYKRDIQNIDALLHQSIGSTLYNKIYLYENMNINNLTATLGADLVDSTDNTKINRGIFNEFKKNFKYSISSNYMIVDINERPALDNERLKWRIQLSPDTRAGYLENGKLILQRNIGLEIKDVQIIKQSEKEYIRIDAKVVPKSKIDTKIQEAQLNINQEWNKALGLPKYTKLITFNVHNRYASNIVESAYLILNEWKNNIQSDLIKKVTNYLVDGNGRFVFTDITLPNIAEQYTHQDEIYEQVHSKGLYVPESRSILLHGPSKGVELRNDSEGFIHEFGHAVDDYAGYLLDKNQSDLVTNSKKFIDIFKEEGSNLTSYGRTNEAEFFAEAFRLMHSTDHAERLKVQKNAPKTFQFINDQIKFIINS
row,SMILES,inhibition
1,CC(=O)c1nn(-c2ccc(C)cc2)cc1C(=O)c1cccc(Br)c1,-8.2%
2,NS(=O)(=O)c1ccc(CCNC(=O)c2ccc(Cl)c(S(=O)(=O)N3CCCCCC3)c2)cc1,-0.9%
3,COc1ccc(NC(=O)c2cn(CCC#N)nc2-c2ccc([N+](=O)[O-])cc2)cc1,-4.4%
4,COc1ccc(C(=O)Nc2nc(-c3ccc(OC)cc3)c(-c3ccc([N+](=O)[O-])cc3)s2)cc1,30.1% (active)
5,O=C(CNC(=O)c1ccccc1F)c1ccc(Br)cc1,0.4%
6,COc1ccccc1C(=O)Nc1ccnn1C1CCN(C(=O)C(C)(C)C)CC1,-1.9%
7,CCc1nn(CCCC(=O)Nc2ccc(C)c(C)c2)c(=O)c2cc3occc3n12,-0.7%
8,COc1cc(NC(=O)CSc2nnc3ccc(-c4ccncc4)nn23)cc(OC)c1,-3.6%
9,O=C(CCNC(=O)c1ccc([N+](=O)[O-])cc1)Nc1ccccc1N1CCOCC1,3.7%
10,COc1ccc([C@H]2CC(=O)C[C@@H](CCn3cc(CC4CCCC4)nn3)O2)cc1,-2.3%
11,Cc1cc(C)cc(OCc2nnc(SCC(=O)OC3CCCCC3)o2)c1,-14.4%
12,O=C(CN1CCCCCC1)Nc1c(Cl)cc(Cl)cc1Cl,37.6% (active)
13,Cn1c(SCC(=O)c2ccccc2)ncc(C(=O)Nc2ccc(F)cc2)c1=O,-1.5%
14,CC(C)C[C@@H]1Cc2[nH][nH]c(=O)c2[C@H](CCc2ccccc2)O1,-14.1%
15,COc1c(C(=O)N2CCCC2)ccc2ccccc12,2.3%
16,CCn1c(CNC(=O)c2cc(OC)c(OC)c(OC)c2)cc2cc(C)ccc21,-7.8%
17,O=C(c1ccc(F)cc1)n1c(=S)nc2ccccn21,-9.4%
18,CC(C)n1c(SCC(=O)Nc2ccccc2N2CCCCC2)nc2c1c(=O)n(C)c(=O)n2C,0%
19,O=[N+]([O-])c1ccc(NC(=S)N2CCN(c3ccccn3)CC2)cc1,1.1%
20,CN(C)c1ccc(/C=C2\CC3C4CC=C5CC(O)CCC5(C)C4CCC3(C)C2=O)cc1 (stereo not drawn),3.3%
21,CC(C)(C)c1ccc(C(=O)N2CCN(CCNC(=O)C(=O)Nc3ccc(F)cc3)CC2)cc1,-3.8%
22,COC(=O)c1ccc(CSc2nc3cc(Cl)ccc3o2)cc1,-2.5%

row,SMILES,inhibition
1,Nc1cccc(-c2cncc(N3CCN(Cc4ccccn4)CC3)n2)c1,-2.8%
2,CC1CCN(CC(=O)Nc2nccs2)CC1,-13.6%
3,O=c1oc2ccccc2c(CNc2ccccc2)c1[N+](=O)[O-],7.9%
4,Cc1cc(C)c(NC(=O)CN2CCCCCC2)c(C)c1,-3.3%
5,CC(C)c1c(O)nc(SCCOc2ccc(Cl)cc2)[nH]c1=O,-0.5%
6,CCn1c(CSc2nncn2-c2ccc(OC)cc2)nc2cc(S(=O)(=O)N(C)C)ccc21,-15%
7,CCc1ccc(NC(=O)CS(=O)CC(=O)NCCCc2ccccc2)cc1 (stereo not drawn),-1.4%
8,O=C(NNC(=O)c1ccccc1[N+](=O)[O-])Nc1ccccc1C(F)(F)F,-1.8%
9,CNC(=O)c1nnn(-c2ccccc2)c1C(=O)NC,-0.6%
10,O=S(=O)(Nc1cccc(-n2cnnn2)c1)c1cnc(Cl)c(Cl)c1,1.8%
11,O=C1NC[C@H](CCCCN2C[C@H](Cc3ccc(O)cc3)N(CCc3ccccc3)C(=O)C2=O)N(CCc2ccccc2)C1=O,-11.9%
12,CC(C)OCCCNC(=O)c1ccc(C2SCC(=O)N2Cc2ccco2)cc1 (stereo not drawn),0.6%
13,Clc1ccc(Cn2ncc3c(NCc4cccnc4)ncnc32)cc1,-6.4%
14,OCC[C@H]1C[C@@H](O)[C@H](O)[C@@]2(OCCc3ccccc32)O1,3.4%
15,COc1ccc(-n2c(O)c(C=NCC(c3ccco3)N3CCCC3)c3ccccc3c2=O)cc1OC (stereo not drawn),0%
16,C#CCNC(=O)[C@H](Cc1ccc(C(=O)c2ccccc2)cc1)NC(=O)OC(C)(C)C,-1%
17,COC(=O)c1ccc(NC(=O)C23CC4CC(C2)CC(n2cnc(Cl)n2)(C4)C3)cc1,-3.6%
18,OC(c1ccc(Cl)cc1)C(CN1CCOCC1)c1ccccc1 (stereo not drawn),40.7% (active)
19,CCCCN1CC(COc2ccccc2)Oc2cccc(F)c2S1(=O)=O (stereo not drawn),-2.2%
20,CC(C)NC(=O)COCc1cc(-c2ccc3c(c2)OCO3)on1,-4.5%
21,CCOCC(=O)NCc1ccc2c(c1)cc(C)n2C,-2.3%
